For assay [1], the target named is T1, Serine/threonine-protein kinase 17A (Homo sapiens) (UniProt Q9UEE5).
T1 sequence (whole entry): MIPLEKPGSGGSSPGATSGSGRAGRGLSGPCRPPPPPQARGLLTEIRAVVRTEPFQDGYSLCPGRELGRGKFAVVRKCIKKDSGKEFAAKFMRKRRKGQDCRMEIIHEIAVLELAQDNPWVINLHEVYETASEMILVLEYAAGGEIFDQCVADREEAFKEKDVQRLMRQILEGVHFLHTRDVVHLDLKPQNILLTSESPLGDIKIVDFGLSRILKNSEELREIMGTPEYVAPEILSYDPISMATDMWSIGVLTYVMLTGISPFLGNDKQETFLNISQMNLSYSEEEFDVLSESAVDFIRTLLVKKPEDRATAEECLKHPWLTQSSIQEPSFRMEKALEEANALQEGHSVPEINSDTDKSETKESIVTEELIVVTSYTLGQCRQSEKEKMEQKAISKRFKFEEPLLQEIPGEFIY
As to conditions: at 10 µM.

Assay [2] has as its target T2, Dual specificity tyrosine-phosphorylation-regulated kinase 2 (Homo sapiens) (UniProt Q92630).
T2 sequence (whole entry): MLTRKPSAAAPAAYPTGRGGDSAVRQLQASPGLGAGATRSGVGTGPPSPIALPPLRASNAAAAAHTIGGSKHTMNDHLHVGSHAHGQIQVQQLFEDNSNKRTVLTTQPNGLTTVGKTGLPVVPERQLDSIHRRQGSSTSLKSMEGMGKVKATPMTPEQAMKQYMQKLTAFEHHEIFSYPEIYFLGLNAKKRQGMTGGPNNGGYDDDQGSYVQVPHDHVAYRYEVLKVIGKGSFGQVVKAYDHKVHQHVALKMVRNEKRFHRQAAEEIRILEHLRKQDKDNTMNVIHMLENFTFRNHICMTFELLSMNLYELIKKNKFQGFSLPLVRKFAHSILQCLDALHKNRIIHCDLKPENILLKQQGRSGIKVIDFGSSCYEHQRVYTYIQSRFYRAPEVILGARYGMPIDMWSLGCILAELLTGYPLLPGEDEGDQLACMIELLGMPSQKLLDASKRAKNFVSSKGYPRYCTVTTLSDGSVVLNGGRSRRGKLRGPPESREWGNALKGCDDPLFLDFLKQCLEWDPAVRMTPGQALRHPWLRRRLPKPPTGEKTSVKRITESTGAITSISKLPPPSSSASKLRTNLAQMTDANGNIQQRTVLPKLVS
The conditions noted are these: at 1 µM.

The target of assay [3] is T2, Dual specificity tyrosine-phosphorylation-regulated kinase 2 (Homo sapiens). The conditions noted are these: at 10 µM.
Assay [4] addresses Epidermal growth factor receptor (Homo sapiens) (UniProt P00533). As to conditions: at 1 µM.
For assay [5] the target is unchanged. As to conditions: at 10 µM.
For assay [6], the target named is T3, Ephrin type-A receptor 1 (Homo sapiens) (UniProt P21709).
T3 sequence (whole entry): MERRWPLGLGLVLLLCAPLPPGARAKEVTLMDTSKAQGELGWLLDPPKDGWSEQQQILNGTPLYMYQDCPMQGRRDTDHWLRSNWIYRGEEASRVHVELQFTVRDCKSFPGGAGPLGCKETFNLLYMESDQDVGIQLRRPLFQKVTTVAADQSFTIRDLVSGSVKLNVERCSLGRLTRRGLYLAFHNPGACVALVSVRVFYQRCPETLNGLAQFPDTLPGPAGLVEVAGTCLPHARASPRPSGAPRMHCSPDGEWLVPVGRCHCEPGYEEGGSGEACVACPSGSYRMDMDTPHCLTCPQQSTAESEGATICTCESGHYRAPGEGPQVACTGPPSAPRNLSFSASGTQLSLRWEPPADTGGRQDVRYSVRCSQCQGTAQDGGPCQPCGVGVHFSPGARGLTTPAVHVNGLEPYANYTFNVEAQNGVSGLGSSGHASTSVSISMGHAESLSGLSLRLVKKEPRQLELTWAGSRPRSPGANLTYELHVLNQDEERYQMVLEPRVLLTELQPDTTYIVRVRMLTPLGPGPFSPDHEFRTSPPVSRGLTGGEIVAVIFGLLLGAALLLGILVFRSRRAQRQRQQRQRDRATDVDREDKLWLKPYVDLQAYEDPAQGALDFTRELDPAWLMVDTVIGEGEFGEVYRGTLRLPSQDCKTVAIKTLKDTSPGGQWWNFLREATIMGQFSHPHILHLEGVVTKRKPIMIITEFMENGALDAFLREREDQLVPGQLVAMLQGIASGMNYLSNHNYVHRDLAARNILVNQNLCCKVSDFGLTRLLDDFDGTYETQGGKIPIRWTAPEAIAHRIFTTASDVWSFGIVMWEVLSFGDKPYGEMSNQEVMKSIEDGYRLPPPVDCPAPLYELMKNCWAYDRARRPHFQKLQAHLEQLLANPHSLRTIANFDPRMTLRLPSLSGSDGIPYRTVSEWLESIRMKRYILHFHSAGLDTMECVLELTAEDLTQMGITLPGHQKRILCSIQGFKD
As to conditions: at 1 µM.

Assay [7] concerns the target Ephrin type-A receptor 5 (Homo sapiens) (UniProt P54756). As to conditions: at 1 µM.
Assay [8] shares this target. As to conditions: at 10 µM.
Assay [9] has as its target T4, Ephrin type-B receptor 1 (Homo sapiens) (UniProt P54762).
T4 sequence (whole entry): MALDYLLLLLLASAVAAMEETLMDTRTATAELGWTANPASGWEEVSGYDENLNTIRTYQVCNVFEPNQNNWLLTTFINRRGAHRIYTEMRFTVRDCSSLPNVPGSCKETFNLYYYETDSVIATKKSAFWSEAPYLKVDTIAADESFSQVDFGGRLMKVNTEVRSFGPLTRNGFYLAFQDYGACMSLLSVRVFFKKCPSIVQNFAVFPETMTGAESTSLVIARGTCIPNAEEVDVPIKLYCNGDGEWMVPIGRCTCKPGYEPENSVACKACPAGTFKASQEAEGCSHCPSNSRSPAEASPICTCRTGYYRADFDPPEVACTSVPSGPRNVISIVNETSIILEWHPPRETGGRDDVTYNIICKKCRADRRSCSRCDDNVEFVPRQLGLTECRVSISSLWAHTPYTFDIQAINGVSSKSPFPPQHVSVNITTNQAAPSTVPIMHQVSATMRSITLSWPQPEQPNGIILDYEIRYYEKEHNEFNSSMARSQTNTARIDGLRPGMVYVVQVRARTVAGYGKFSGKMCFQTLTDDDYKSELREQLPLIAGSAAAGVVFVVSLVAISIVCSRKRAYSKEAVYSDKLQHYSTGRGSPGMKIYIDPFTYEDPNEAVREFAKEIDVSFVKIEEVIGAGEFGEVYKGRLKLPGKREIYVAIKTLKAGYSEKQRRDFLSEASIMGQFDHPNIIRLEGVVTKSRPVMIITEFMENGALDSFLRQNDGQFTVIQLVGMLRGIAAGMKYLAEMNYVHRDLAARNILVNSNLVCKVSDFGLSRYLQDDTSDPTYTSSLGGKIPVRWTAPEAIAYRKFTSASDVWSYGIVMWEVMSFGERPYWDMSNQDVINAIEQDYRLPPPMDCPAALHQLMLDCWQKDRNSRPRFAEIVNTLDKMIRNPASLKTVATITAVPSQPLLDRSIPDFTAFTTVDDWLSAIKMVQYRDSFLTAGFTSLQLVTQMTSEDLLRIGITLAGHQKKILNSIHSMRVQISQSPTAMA
As to conditions: at 1 µM.

Assay [10] has as its target T3, Ephrin type-A receptor 1 (Homo sapiens). As to conditions: at 10 µM.
Assay [11] addresses T5, Ephrin type-A receptor 3 (Homo sapiens) (UniProt P29320).
T5 sequence (whole entry): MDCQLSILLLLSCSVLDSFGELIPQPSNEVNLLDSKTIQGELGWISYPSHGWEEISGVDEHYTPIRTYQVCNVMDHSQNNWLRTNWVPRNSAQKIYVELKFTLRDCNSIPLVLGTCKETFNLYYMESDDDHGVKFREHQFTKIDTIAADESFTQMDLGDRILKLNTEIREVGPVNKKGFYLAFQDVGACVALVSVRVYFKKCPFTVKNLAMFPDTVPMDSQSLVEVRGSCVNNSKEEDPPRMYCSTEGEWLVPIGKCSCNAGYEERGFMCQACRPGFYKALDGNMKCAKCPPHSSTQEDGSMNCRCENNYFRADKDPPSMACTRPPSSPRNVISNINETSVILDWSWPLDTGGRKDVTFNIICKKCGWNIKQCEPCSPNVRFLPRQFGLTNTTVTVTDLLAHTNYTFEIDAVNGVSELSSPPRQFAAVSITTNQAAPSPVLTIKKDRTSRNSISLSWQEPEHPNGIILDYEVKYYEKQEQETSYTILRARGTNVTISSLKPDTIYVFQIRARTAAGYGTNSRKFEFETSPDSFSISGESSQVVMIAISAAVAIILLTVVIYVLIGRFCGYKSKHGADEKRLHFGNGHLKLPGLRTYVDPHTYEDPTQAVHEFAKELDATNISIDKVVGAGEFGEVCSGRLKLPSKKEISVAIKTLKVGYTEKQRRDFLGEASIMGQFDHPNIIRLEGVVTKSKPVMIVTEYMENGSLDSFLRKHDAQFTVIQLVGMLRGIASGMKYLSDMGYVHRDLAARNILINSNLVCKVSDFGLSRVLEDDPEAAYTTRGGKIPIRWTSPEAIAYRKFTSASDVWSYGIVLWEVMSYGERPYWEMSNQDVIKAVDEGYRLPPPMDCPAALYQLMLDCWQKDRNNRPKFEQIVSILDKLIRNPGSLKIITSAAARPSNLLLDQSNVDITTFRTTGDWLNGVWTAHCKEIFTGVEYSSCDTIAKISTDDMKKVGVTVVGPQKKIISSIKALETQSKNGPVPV
As to conditions: at 1 µM.

For assay [12], the target named is T5, Ephrin type-A receptor 3 (Homo sapiens). The conditions noted are these: at 10 µM.
In assay [13] the target is Ephrin type-A receptor 7 (Homo sapiens) (UniProt Q15375). The conditions noted are these: at 1 µM.
For assay [14] the target is unchanged. The conditions noted are these: at 10 µM.
Assay [15] deals with T6, Ephrin type-A receptor 8 (Homo sapiens) (UniProt P29322).
T6 sequence (whole entry): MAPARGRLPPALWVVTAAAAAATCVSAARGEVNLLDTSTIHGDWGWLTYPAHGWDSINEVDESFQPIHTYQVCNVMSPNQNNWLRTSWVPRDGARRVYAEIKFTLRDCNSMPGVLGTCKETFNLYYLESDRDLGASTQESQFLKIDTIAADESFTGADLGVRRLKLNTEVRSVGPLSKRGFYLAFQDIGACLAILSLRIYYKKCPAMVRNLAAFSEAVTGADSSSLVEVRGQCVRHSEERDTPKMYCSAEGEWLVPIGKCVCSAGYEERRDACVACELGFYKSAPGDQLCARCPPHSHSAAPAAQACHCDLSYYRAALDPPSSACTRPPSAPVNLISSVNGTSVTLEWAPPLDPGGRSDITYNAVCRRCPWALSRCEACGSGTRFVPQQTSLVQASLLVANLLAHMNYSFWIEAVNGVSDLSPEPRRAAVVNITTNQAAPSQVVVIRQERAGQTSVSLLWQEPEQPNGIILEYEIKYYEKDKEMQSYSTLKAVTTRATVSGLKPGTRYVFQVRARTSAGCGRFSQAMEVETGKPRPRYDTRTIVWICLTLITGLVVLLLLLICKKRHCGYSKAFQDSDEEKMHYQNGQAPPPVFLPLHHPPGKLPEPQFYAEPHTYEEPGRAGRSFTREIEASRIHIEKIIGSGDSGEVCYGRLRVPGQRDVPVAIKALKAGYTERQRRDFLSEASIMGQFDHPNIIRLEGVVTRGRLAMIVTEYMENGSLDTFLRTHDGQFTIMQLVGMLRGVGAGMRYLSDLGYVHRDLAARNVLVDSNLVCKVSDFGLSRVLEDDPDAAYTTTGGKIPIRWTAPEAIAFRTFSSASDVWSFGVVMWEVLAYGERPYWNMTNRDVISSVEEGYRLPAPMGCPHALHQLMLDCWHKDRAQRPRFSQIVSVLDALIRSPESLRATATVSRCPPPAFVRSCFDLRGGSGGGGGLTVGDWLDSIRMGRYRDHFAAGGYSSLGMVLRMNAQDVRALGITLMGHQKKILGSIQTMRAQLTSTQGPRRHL
As to conditions: at 10 µM.

Assay [16] addresses Ephrin type-A receptor 4 (Homo sapiens) (UniProt P54764). As to conditions: at 10 µM.
Assay [17] has as its target T6, Ephrin type-A receptor 8 (Homo sapiens). As to conditions: at 1 µM.

Sequence of Ephrin type-A receptor 5 (Homo sapiens) (P54756 whole entry): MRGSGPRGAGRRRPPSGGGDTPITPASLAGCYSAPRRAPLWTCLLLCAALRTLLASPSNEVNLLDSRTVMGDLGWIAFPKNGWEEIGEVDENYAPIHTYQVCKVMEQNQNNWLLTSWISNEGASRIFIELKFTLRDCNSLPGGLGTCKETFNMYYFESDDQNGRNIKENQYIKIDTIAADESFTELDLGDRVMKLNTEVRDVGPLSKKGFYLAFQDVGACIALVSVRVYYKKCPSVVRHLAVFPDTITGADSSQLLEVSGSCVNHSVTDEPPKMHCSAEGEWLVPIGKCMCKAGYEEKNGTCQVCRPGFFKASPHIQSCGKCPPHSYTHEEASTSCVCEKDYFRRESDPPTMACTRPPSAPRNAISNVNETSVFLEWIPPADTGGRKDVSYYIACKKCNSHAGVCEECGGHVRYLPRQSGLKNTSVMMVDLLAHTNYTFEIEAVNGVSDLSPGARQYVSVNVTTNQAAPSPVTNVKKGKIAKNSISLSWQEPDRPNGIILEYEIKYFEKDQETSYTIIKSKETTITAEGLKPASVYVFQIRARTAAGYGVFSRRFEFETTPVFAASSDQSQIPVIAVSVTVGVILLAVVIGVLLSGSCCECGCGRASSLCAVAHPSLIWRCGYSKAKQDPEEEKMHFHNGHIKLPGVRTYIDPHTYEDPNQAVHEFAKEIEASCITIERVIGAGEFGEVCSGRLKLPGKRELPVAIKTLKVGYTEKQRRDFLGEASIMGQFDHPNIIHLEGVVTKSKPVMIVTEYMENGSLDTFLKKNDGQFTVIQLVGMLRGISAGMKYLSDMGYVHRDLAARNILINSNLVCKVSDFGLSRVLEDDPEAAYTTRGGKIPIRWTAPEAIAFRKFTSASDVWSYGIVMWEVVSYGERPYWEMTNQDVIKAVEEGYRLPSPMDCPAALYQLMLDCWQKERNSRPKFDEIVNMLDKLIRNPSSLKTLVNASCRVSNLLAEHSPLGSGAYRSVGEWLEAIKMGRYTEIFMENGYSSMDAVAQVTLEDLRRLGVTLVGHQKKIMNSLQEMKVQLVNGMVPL
Sequence of Ephrin type-A receptor 7 (Homo sapiens) (Q15375 28-998 limits assumed): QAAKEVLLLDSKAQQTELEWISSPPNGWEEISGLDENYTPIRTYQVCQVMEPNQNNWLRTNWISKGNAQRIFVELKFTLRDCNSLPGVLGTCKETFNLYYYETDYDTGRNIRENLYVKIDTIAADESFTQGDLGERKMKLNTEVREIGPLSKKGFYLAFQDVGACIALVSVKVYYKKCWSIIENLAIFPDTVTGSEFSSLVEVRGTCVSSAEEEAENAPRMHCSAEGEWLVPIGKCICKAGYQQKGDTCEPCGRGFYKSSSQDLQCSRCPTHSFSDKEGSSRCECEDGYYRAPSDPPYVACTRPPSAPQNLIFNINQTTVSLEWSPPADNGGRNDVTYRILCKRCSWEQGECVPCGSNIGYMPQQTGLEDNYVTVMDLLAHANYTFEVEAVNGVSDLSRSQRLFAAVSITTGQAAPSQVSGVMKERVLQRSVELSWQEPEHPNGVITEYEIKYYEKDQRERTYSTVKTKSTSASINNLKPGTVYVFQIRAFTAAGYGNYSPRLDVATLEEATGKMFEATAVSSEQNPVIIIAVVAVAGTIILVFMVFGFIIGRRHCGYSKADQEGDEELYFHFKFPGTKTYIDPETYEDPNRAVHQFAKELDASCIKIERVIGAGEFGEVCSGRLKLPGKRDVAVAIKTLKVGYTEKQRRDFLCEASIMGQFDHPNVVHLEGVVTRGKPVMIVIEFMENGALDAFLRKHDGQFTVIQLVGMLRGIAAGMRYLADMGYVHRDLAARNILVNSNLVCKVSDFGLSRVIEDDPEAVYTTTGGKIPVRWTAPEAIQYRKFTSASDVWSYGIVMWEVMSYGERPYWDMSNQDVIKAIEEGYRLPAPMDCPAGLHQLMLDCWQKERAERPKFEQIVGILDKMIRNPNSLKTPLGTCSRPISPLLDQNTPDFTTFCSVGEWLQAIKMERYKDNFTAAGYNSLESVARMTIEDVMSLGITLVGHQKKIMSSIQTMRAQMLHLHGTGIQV
Sequence of Epidermal growth factor receptor (Homo sapiens) (P00533 whole entry): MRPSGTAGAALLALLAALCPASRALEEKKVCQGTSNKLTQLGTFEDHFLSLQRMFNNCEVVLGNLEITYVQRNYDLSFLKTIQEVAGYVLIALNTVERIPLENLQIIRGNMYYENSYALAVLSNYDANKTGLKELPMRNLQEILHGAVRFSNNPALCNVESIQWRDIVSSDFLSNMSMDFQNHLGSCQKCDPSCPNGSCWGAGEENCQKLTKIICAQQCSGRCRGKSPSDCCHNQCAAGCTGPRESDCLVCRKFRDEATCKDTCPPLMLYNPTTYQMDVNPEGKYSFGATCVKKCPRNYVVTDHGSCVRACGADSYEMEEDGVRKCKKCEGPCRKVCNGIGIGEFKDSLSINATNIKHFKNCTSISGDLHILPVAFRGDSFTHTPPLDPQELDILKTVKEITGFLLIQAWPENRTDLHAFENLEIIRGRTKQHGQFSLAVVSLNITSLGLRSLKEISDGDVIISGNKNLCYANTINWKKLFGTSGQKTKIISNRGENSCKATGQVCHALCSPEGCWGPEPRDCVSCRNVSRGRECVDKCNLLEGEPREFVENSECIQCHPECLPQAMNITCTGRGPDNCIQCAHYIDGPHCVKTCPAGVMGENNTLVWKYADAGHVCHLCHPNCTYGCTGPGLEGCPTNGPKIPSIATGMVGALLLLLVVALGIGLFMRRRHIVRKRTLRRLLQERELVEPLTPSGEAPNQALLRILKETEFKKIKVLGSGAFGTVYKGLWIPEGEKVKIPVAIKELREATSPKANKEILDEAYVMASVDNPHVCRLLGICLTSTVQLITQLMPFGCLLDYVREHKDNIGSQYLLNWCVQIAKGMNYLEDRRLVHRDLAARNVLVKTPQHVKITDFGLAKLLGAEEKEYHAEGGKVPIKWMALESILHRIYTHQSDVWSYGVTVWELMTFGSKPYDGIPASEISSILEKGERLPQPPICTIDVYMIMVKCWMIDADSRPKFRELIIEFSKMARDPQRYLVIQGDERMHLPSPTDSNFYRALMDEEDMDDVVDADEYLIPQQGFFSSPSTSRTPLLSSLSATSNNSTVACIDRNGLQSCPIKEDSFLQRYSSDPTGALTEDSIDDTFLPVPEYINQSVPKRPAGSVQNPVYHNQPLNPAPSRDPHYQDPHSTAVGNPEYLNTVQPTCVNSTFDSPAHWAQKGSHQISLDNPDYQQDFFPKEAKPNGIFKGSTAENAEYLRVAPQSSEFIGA
Sequence of Ephrin type-A receptor 4 (Homo sapiens) (P54764 whole entry): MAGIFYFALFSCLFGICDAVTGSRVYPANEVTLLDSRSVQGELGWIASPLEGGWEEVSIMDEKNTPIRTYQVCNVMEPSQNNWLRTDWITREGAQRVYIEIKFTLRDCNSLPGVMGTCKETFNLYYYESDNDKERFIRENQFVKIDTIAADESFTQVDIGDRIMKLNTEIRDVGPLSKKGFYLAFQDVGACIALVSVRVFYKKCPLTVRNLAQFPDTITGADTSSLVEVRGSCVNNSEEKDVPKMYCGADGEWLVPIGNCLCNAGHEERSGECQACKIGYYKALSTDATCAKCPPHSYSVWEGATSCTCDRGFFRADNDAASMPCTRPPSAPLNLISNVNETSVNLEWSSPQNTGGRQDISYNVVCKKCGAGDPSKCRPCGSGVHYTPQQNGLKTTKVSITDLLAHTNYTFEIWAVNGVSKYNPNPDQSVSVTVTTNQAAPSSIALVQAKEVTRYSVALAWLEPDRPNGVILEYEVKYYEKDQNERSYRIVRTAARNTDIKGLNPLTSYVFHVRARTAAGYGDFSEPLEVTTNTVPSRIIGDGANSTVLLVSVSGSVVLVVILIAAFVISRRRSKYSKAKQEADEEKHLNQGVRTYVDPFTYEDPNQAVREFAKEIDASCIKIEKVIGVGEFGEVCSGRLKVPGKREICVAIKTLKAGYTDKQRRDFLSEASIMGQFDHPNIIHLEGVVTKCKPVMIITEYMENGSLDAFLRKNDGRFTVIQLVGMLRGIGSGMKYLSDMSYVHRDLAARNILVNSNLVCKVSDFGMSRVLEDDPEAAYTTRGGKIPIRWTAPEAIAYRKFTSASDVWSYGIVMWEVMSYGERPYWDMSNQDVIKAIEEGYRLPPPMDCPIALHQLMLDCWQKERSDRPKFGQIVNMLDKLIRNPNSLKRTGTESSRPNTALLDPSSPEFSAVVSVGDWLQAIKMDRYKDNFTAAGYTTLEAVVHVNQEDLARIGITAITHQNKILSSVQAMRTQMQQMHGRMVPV

With `Oc1cccc(-c2nc(N3CCOCC3)c3oc4ncccc4c3n2)c1`, the residual activity (as a rule, the signal under treatment as a percentage of the control signal) in assay [1] was 86%; in assay [2], 94%; in assay [3], 98%; in [4], 119%; in assay [5], 119%; in assay [6], 91%. Also, the residual activity in assay [7] is 98%; in [8], 124%; in assay [9] it was 95%.

`NC(=O)c1cccc(-c2cc(Nc3ccc(OC(F)(F)F)cc3)ncn2)c1`: the residual activity was determined as 145% in assay [1], 91% in assay [3] and 96% in [10].

Turning to `Nc1n[nH]c2nc3ccccc3nc12`, the residual activity in [1] was 50%; in assay [2], 92%; in assay [3], 41%; in assay [6] it was 87%; in [10], 83%; in assay [11], 98%. Moreover, the residual activity in [12] was 98%; in assay [8], 97%; in assay [13], 99%; in [14], 79%; in assay [15], 91%.

On to `Nc1ncnc2c1cnn2-c1ccccc1`, for which the residual activity in assay [1] worked out at 68%; in assay [2], 85%; in assay [3], 44%; in assay [6], 85%; in assay [10], 88%; in assay [11], 100%. Besides, the residual activity in assay [12] is 84%; in assay [16], 97%; in [8], 88%; in [13] it was 102%; in assay [14] it was 97%; in [17], 100%. Also, the residual activity in assay [15] was 95%.

For the origin of these results see ChEMBL document CHEMBL2218924, “A broad activity screen in support of a chemogenomic map for kinase signalling research and drug discovery” (Biochem J, 2013).
